Inconclusive results are not listed. Unmarked numbers belong to inactive results. Some of the results follow. Entries that show only a call come without a potency. The source made the active and inactive calls. Calls follow the shape of the dose curve; as a rule, active = well fitted curve in the direction sought with a large enough effect; inconclusive = small, poorly fitted or top-dose-only effect, or another doubt; inactive = no such curve, though single readings can be large; an effect the other way counts as inactive or inconclusive.
Legend:
[1] = biological target: Rap guanine nucleotide exchange factor 3 (Homo sapiens) (UniProt O95398); assay: Confirmatory qHTS for agonist of cAMP-regulated guanine nucleotide exchange factor 3 (EPAC1) (AID 1645881); also: nearly all actives have a fitted effect of over 75% in size; also: potency is read from the fitted curve at half-maximal effect;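 as to activation: EPAC1 catalysed release of BODIPY-GDP from Rap1B seen as fluorescence loss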
[2] = biological target: Rap guanine nucleotide exchange factor 4 (Homo sapiens) (UniProt Q8WZA2); assay: Confirmatory qHTS for agonist of cAMP-regulated guanine nucleotide exchange factor 4 (EPAC2) (AID 1645884);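 also: nucleotide exchange releases bodipy-GDP from Rap1 and this lowers its fluorescence; nearly all actives have a fitted effect of over 65% in size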; also: potency is read from the fitted curve at half-maximal effect
[3] = biological target: Rap guanine nucleotide exchange factor 3 (Homo sapiens) (UniProt O95398); assay: Counterscreen qHTS for antagonist of cAMP-regulated guanine nucleotide exchange factor 3 (EPAC1) (AID 1645888);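 also: fluorescence loss as bound BODIPY-GDP is released from Rap1B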
In short: (§1)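 Rap1B–BODIPY-GDP (250 nM) with 50 uM GDP; compounds pin-transferred to 9.74 nM–152 uM final (activator) or from 7.32 nM upwards (inhibitor). Fluorescence Ex/Em 480/540 nm read at 5 and 30 min, then after adding cAMP or buffer, at room temperature.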

[4] = biological target: Rap guanine nucleotide exchange factor 3 (Homo sapiens) (UniProt O95398); assay: Counterscreen qHTS for agonist of cAMP-regulated guanine nucleotide exchange factor 3 (EPAC1) (AID 1645889); also: nearly all actives have a fitted effect of over 40% in size; also: potency is read from the fitted curve at half-maximal effect
In short: as §1

[5] = qHTS Assay for Inhibitors of Fructose-1,6-bisphosphate Aldolase from Giardia Lamblia: Giardia lamblia growth inhibition (AID 2785); also: nearly all actives have a fitted effect of over 70% in size
In short: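 G. lamblia WB trophozoites (100 cells/well) were grown with compound at 37C for 48 h in modified TYI-S-33 medium, pH 7.0. Growth was measured by ATPlite luminescence after 20 min at room temperature.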

[6] = qHTS Assay for Inhibitors of Fructose-1,6-bisphosphate Aldolase from Giardia Lamblia: Mammalian cellular toxicity (AID 2786);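 also: compound exposure lasted 48 h before reading; nearly all actives have a fitted effect of over 60% in size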
In short: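 CHO cells seeded at 250 cells/well with pin-tool-added compound, incubated 48 h at 37 °C, 5% CO2. Viability read as ATP content by ATPlite luminescence after 20 min.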

[7] = biological target: Tyrosyl-DNA phosphodiesterase 1 (Homo sapiens) (UniProt Q9NUW8); assay: Confirmation Assay for Inhibitors of Tyrosyl-DNA Phosphodiesterase (TDP1) (AID 489007); conditions: recombinant human TDP1 enzymatic activity, dose-response; also: potency is read from the fitted curve at half-maximal effect; nearly all actives have a fitted effect of over 40% in size
In short: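 Loss of AlphaScreen signal reports Tdp1 cleavage of a dual-labelled DNA substrate. Conditions: 1 nM E. coli-derived enzyme, 15 nM substrate, 15 min compound preincubation, 5 min reaction, 10 min bead incubation, all at room temperature.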

[8] = biological target: Tumor susceptibility gene 101 protein (Homo sapiens) (UniProt Q99816); assay: qHTS Assay for Iinhibitors of HIV-1 Budding by Blocking the Interaction of PTAP/TSG101: Hit Validation (AID 651600); also: potency is read from the fitted curve at half-maximal effect; nearly all actives have a fitted effect of over 70% in size
In short: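 FITC-PTAP peptide (50 nM final) binding to Tsg101 binding domain (10 uM final) was measured by polarization after 20 min at r.t. with compounds, in 10 mM HEPES pH 7.5 buffer with 0.15 M NaCl and 0.01% Tween 20.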

[9] = biological target: Phosphoglycerate kinase, glycosomal (Trypanosoma brucei brucei) (UniProt P07378); assay: qHTS for inhibitors of Phosphogylcerate Kinase: Hit Validation Screen (AID 686980); conditions: TbPGK coupled GAPDH assay, Kinase-Glo luminescence; also: potency is read from the fitted curve at half-maximal effect; nearly all actives have a fitted effect of over 65% in size
In short: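 Recombinant glycosomal PGK reaction used 1,3-bisphosphoglycerate generated in-well by GAPDH (100nM final) in 100mM TEA pH 7.6, 5mM MgCl2, 0.01% Tween-20. After 60 minutes at room temperature, ATP was read by Kinase-Glo Plus luminescence end-point.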

[10] = biological target: DNA polymerase iota (Homo sapiens) (UniProt Q9UNA4); assay: qHTS for Inhibitors of Polymerase Iota: Confirmatory Assay for Cherry-picked Compounds (AID 720496); conditions: Pol iota primer extension, TAMRA/BHQ fluorescence; also: potency is read from the fitted curve at half-maximal effect
In short: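 Kinetic fluorescence, 0 → 10 min, ex 525/em 598 nm. Pol iota 10 nM, 15 min RT preincubation with compound, then 50 nM (final) TAMRA/BHQ-2 primer-template substrate.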

[11] = biological target: Flap endonuclease 1 (Homo sapiens) (UniProt P39748); assay: qHTS Assay for the Inhibitors of FEN1: Confirmatory Assay for Cherry-picked Compounds (AID 720498); conditions: FEN1 flap cleavage, TAMRA/BHQ2 fluorogenic DNA substrate; also: potency is read from the fitted curve at half-maximal effect; nearly all actives have a fitted effect of over 60% in size
In short: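 Human FEN1 (10 nM reagent) was preincubated with compounds for 15 min at room temperature, then 50 nM final double-flap DNA substrate (5'-TAMRA flap, BHQ-2 quencher strand) was added. Fluorescence (ex 525/em 598 nm) was read at 0 and 15 min.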

Chain of Rap guanine nucleotide exchange factor 3 (Homo sapiens) (O95398 whole entry, looked up): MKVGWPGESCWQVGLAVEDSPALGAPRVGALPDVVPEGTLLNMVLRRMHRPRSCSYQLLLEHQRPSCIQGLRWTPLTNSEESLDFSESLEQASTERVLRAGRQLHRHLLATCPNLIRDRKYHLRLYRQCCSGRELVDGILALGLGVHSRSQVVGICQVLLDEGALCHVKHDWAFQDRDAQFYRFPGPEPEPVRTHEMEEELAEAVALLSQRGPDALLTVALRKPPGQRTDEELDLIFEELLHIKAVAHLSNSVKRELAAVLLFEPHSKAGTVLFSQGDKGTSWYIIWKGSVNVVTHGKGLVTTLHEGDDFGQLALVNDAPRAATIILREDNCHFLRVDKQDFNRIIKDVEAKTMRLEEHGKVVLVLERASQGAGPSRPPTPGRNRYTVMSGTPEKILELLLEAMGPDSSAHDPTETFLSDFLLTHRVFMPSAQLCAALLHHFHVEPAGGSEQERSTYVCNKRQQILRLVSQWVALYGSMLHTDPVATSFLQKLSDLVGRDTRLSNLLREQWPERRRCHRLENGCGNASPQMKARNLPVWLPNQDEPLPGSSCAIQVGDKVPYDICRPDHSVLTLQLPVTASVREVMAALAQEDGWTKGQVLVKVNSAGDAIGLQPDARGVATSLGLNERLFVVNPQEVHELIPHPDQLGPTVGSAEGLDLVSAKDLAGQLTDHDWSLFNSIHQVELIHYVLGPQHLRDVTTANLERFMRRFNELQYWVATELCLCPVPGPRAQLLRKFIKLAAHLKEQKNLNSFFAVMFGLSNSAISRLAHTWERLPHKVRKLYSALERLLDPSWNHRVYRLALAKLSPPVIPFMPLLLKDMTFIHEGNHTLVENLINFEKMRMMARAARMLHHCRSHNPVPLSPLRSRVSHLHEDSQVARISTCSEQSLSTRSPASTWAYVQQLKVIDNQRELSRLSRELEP
Chain of Rap guanine nucleotide exchange factor 4 (Homo sapiens) (Q8WZA2 whole entry, looked up): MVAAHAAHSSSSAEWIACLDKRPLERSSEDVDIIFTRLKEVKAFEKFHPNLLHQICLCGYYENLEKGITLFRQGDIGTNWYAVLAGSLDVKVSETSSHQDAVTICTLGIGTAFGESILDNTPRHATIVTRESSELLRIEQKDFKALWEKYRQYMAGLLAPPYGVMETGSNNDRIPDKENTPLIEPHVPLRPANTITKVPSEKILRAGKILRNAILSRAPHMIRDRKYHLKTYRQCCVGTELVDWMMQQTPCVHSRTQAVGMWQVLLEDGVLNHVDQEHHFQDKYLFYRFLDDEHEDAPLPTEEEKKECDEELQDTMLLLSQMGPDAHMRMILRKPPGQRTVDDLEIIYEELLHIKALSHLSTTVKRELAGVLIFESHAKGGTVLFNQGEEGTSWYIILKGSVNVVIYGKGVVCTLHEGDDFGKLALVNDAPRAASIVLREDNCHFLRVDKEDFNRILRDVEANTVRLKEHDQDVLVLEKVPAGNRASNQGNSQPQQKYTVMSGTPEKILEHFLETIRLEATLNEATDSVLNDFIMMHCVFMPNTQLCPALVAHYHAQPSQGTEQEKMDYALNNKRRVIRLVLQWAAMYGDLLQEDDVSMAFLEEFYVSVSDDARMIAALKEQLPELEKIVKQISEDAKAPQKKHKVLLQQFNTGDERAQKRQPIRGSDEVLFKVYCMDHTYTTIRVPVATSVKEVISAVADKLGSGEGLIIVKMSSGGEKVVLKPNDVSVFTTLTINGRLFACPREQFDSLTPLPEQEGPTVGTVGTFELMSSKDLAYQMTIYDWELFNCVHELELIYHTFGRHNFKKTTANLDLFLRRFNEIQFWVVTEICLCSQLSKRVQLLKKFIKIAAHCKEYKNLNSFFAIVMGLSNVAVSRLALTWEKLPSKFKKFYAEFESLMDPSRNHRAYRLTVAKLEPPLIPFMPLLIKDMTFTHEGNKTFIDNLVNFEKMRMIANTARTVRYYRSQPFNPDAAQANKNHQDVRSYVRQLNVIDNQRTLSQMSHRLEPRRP
Chain of Tyrosyl-DNA phosphodiesterase 1 (Homo sapiens) (Q9NUW8 whole entry, looked up): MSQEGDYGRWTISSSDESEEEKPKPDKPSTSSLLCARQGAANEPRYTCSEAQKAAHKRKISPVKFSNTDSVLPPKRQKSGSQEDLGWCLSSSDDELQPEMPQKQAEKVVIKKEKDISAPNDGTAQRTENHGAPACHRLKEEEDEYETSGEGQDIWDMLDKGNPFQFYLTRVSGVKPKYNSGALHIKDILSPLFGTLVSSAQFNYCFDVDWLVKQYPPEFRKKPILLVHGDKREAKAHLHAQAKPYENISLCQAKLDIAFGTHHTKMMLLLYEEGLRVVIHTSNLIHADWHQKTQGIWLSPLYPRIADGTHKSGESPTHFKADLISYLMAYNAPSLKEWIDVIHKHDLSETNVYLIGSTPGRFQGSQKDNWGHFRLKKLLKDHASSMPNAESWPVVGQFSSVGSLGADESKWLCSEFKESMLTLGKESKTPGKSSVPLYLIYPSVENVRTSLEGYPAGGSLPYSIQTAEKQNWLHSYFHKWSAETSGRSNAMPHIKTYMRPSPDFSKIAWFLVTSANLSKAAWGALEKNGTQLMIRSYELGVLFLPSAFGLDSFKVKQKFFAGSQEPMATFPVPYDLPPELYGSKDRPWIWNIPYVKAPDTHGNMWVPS
Chain of Tumor susceptibility gene 101 protein (Homo sapiens) (Q99816 whole entry, looked up, the tested form may be a part): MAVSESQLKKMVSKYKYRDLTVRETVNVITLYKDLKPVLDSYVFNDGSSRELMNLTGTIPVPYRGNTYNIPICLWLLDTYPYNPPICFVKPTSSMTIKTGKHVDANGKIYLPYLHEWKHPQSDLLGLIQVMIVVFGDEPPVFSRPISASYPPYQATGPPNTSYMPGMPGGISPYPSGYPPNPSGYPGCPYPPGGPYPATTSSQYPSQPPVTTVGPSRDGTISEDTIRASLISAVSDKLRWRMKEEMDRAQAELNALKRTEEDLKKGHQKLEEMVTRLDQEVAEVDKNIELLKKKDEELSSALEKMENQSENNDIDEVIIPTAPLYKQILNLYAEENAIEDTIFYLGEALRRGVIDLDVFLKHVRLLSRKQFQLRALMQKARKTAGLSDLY
Chain of Flap endonuclease 1 (Homo sapiens) (P39748 whole entry, looked up): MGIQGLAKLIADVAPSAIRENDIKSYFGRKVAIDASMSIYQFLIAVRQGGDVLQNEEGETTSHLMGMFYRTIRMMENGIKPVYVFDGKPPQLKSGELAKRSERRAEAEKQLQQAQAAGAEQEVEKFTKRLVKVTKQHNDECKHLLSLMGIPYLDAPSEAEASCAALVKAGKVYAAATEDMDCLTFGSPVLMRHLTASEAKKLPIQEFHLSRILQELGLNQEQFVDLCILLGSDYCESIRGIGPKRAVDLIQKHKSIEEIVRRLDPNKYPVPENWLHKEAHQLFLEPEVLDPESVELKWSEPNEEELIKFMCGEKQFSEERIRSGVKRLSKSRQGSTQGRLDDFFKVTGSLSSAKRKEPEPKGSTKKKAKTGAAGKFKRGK
Chain of DNA polymerase iota (Homo sapiens) (Q9UNA4 whole entry, looked up): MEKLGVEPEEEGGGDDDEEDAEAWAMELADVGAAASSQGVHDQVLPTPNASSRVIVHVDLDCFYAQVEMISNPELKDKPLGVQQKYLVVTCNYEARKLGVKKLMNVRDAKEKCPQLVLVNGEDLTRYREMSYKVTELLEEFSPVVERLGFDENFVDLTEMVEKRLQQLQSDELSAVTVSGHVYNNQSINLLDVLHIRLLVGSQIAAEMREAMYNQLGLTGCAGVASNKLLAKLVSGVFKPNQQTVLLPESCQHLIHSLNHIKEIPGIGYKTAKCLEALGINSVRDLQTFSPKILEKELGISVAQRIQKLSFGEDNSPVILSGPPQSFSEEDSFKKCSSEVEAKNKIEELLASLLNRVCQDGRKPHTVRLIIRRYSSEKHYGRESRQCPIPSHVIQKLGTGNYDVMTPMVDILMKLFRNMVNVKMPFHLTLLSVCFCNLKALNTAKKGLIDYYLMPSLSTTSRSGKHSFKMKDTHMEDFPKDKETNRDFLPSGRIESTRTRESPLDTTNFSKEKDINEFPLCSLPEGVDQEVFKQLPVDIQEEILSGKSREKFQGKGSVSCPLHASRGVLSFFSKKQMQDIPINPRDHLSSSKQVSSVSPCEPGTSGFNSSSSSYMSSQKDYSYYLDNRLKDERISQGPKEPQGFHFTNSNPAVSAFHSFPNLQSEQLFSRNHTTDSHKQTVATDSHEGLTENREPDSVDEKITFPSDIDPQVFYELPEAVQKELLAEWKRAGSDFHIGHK
Chain of Phosphoglycerate kinase, glycosomal (Trypanosoma brucei brucei) (P07378 whole entry, looked up): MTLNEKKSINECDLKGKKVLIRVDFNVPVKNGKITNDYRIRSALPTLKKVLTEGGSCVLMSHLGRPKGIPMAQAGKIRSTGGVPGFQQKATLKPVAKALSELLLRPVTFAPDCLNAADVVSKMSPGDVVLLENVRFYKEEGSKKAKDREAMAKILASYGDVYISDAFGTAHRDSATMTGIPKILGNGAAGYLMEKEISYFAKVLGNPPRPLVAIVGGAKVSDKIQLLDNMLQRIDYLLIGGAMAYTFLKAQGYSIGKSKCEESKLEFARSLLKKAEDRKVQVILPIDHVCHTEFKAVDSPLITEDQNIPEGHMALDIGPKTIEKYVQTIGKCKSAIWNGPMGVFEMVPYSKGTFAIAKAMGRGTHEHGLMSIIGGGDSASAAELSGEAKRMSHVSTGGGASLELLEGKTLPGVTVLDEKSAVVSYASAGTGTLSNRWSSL

O=S(=O)(Nc1nccs1)c1ccc(Nc2nnc(-c3ccccc3)c3ccccc23)cc1
Potency [1]: inactive
activation [2]: 2.79% [at 17.1 µM, percent relative to cAMP agonist control]
activity change, negative = inhibition [3]: 3.85% [at 30.8 µM]
activation [4]: 17.5% [at 30.8 µM]

C=CC[C@@H](Cc1ccc(F)cc1)C(=O)OC[C@@H]1CCCN1C(=O)[C@@H](CC=C)CC(=O)N(CCO)Cc1ccccc1
Potency [1]: inactive
Potency [2]: inactive
Potency [3]: inactive
Potency [4]: inactive

CCOc1ccc(NC(=NCc2ccc3c(c2)OCO3)SC2CC(=O)N(c3ccc(C(=O)O)cc3)C2=O)cc1 (centres undefined)
Potency [1]: inactive
Potency [2]: inactive
Potency [3]: inactive
Potency [4]: inactive

O=C(COc1ccc(Cl)cc1Cl)c1ccc[nH]1
Potency [1]: inactive
activation [2]: -1.61% [at 17.1 µM, percent relative to cAMP agonist control]
activity change, negative = inhibition [3]: -17.9% [at 30.8 µM]
activation [4]: 7.74% [at 30.8 µM]

CCOC(=O)c1c(NC(=O)c2ccc(S(=O)(=O)N(C)CC3CCCO3)cc2)sc2c1CCN(C)C2 (centres undefined)
Potency [1]: inactive
Potency [2]: inactive
Potency [3]: inactive
Potency [4]: inactive

COc1ccc(/C=C/C(=O)c2ccccc2)c(OC)c1
Potency [1]: inactive
activation [2]: 0.603% [at 17.1 µM, percent relative to cAMP agonist control]
activity change, negative = inhibition [3]: -16.1% [at 30.8 µM]
activation [4]: -1.52% [at 30.8 µM]

CC(NC(=O)COC(=O)C1CCN(c2ccc(C(F)(F)F)cn2)CC1)c1ccc(Br)cc1 (centres undefined)
Potency [1]: inactive
Potency [2]: inactive
Potency [4]: inactive

O=C1[C@H](Cc2ccccc2)NCC=CC[C@@H](c2ccc(Cl)cc2)N1Cc1ccc(Cl)cc1
Potency [1]: inactive
Potency [2]: inactive
Potency [3]: inactive
Potency [4]: inactive

CCOC(=O)c1c(NC(=O)C2C3C=CC(C3)C2C(=O)O)sc2c1CCC(CC)C2 (centres undefined)
Potency [1]: inactive
Potency [2]: inactive
Potency [4]: inactive

COc1ccccc1C(=O)Nc1ccccc1C(=O)N1C(C)CCCC1C (centres undefined)
Potency [1]: inactive
Potency [2]: inactive
Potency [3]: inactive
Potency [4]: inactive

CN(CC(=O)Nc1ccccc1Cl)C(=O)c1ccc(-c2cccc(C(F)(F)F)c2)o1
Potency [1]: inactive
Potency [2]: inactive
Potency [4]: inactive

CCCCN(CCCC)C1=Nc2ccccc2N/C1=C(/C#N)C(=O)OCC
Potency [1]: inactive
Potency [2]: inactive
Potency [3]: inactive
Potency [4]: inactive

Nc1ccc2nc3c(=O)[nH]c(=S)[nH]c3nc2c1
outcome [5]: inactive
outcome [6]: inactive
Potency [7]: 39.8 µM (active)
Potency [8]: 18.3 µM (active)
Potency [9]: 16.3 µM (active)
Potency [10]: 33.6 µM (active)
Potency [11]: 67.5 µM (active)
Potency [1]: 79.4 µM (active)
Potency [2]: 100 µM (active)
Potency [3]: inactive
Potency [4]: 44.7 µM (active)

O=S(=O)(Nc1ccccc1N1CCCC1)c1ccccc1C(F)(F)F
Potency [1]: inactive
Potency [2]: inactive
Potency [3]: inactive
Potency [4]: inactive

CC(C)CCNC(=O)C(CC(C)C)N(Cc1ccc2c(c1)OCO2)C(=O)c1snc(C(N)=O)c1N (centres undefined)
Potency [1]: inactive
Potency [2]: inactive
Potency [4]: inactive

COc1ccc(-c2ccc(C(=O)NCC3CC3)c3occc23)c(C)c1
Potency [1]: inactive
Potency [2]: inactive
Potency [3]: inactive
Potency [4]: inactive

CC(c1ccon1)N(C)Cc1cn(C)nc1-c1cccc(Cl)c1 (centres undefined)
Potency [1]: inactive
Potency [2]: inactive
Potency [3]: inactive
Potency [4]: inactive

CCOC(=O)c1c(C)[nH]c(C)c1C(=O)COC(=O)c1cc(OC)cc(OC)c1
Potency [1]: inactive
Potency [2]: inactive
Potency [4]: inactive

COc1cc(/C=C/[N+](=O)[O-])ccc1OCc1cccc(C(=O)O)c1
Potency [7]: 79.4 µM (active)
Potency [1]: inactive
Potency [2]: inactive
Potency [3]: inactive
Potency [4]: inactive

CN1C(=O)/C(=C2/C=Cc3ccccc3N2CCCS(=O)(=O)O)SC1=S
Potency [1]: inactive
Potency [2]: inactive
Potency [4]: inactive

Cc1cc(C)c2nc(C(F)(F)F)nc(N3CC(C)OC(C)C3)c2c1 (centres undefined)
Potency [1]: inactive
Potency [2]: inactive
Potency [4]: inactive

COc1ccccc1N(C)S(=O)(=O)c1ccc(C(=O)NC2CCCCC2)cc1
Potency [1]: inactive
Potency [2]: inactive
Potency [3]: inactive
Potency [4]: inactive

COc1ccc(-c2nn(-c3ccccc3)cc2/C=C2/SC(=S)N(CCCC(=O)O)C2=O)c(C)c1
Potency [10]: 75.2 µM (active)
Potency [11]: 47.8 µM (active)
Potency [1]: inactive
Potency [2]: inactive
Potency [3]: inactive
Potency [4]: inactive

CCCCOc1ccc(C(=O)N/N=C/c2cn[nH]c2-c2ccc(OC)c(OC)c2)cc1
Potency [1]: inactive
Potency [2]: inactive
Potency [4]: inactive

CCCCN(CCCC)Cc1cc(=O)oc2cc(OC)ccc12
Potency [1]: inactive
Potency [2]: inactive
Potency [3]: inactive
Potency [4]: inactive

CN(N=Nc1ccc([N+](=O)[O-])cc1)c1ccccc1
Potency [8]: 13 µM (active)
Potency [1]: 112 µM (active)
Potency [2]: 100 µM (active)
Potency [3]: inactive

Cc1cc(C(C)(C)C)cc(C)c1COC(=O)c1cccnc1
Potency [1]: inactive
Potency [2]: inactive
Potency [3]: inactive
Potency [4]: inactive

CN(C)c1cc(Cl)c2nonc2c1N
Potency [1]: inactive
Potency [2]: inactive
Potency [3]: inactive
Potency [4]: inactive

Reference: PubChem BioAssay (NCATS)
